Bioassay records: PubChem, University of Kansas High Throughput Screening Laboratory
Pf apPOL inh: Pf-apPOL DNA polymerase inhibition; Recombinant Pf-apPOL, molecular beacon fluorescence, 1.5 h; inhibition, % at 10 µM; 210,000 compounds, 0.25% hits; AID 1794808
mHTT CaM bind: inhibitors of human mutant huntingtin-calmodulin interaction | P42858 | AlphaScreen His-mHTT/GST-CaM binding, luminescence | inhibition, % at 15 µM | 190,000 compounds, 3.6% hits | AID 1671202
Numbers stand for hits; . = inactive; / = no result shown. Compounds with a hit are over-represented: about 3.5% of the library has one in this group of screens. No stated cut-off is given here; in the data, active means inhibition above about 50%; inactive means the rest.

SMILES	Pf apPOL inh	mHTT CaM bind
Cc1ccc(CNC(=O)C2CCCN(c3cnn(Cc4ccccc4)c(=O)c3)C2)cc1 (centres undefined)	.	.
CCCn1cc2c3c(cccc31)CN(C(=O)c1ccccc1OC)CC2	.	58
O=C1Nc2ccccc2C12Oc1ccccc1C1CC(c3ccccc3)=NN12 (centres undefined)	.	100
Clc1ccc(OCCCN2CCOCC2)cc1	.	.
O=[N+]([O-])c1cccc(N=Cc2cccc([N+](=O)[O-])c2O)c1	.	.
COc1ccc(N2CCN(C(=O)C3CCN(c4cc(=O)n(C)c(=O)n4C)CC3)CC2)cc1	.	.
CC(C)C(C(=O)O)N1C(=O)C(=Cc2ccco2)SC1=S (centres undefined)	.	.
CC(=O)N1CCN(C(=O)C23CC4(C)CC(C)(CC(C)(C4)C2)C3)CC1	.	.
CCn1cc(CN2CCC(C(=O)NCc3ccc(C)o3)CC2)c2ccccc21	.	.
COc1ccc(C2CC(=O)c3cnc(NC(C)=O)nc3C2)cc1OC (centres undefined)	.	.
CN(Cc1ccccc1)C(=O)c1cc2sccc2n1CC1CCC1	.	.
Cc1ccc(CNC(=O)CC(C(=O)N2CCc3ccccc32)n2ccnc2)cc1 (centres undefined)	.	.
O=[N+]([O-])c1ccc(C2=NNC(c3ccc(F)cc3)C2)cc1 (centres undefined)	.	.
CC(=O)Nc1ccc2c(c1)C1C=CCC1C(c1ccccc1[N+](=O)[O-])N2 (centres undefined)	.	65
COc1ccc(NC(=O)CSc2nc3ccc(OC)cc3[nH]2)c(OC)c1	.	.
C[C@@H](c1ccccc1)N1C[C@H](COCc2ccccc2)Oc2cc(N3CC[C@@H](N(C)C)C3)ccc2S1(=O)=O	.	100.2
O=C(NCCc1c[nH]c2ccccc12)C1CCN(c2ccncc2)CC1	.	.
COc1ccc(C2C(S(=O)(=O)NCc3cccc(C)c3)CON2C)cc1 (centres undefined)	.	.
O=C(c1cccc(Br)c1)N1CCC(n2c(-c3ccco3)nc3cccnc32)C1 (centres undefined)	.	87
COc1ccccc1CNc1ccc2c(c1)CCC2	.	79
CCC(=O)N1CCc2sc(C(=O)N3CCN(c4cc(C)ccc4C)CC3)cc2C1	.	66
COc1ccccc1NC1OC(=O)c2c1ccc(OC)c2OC (centres undefined)	.	.
CC(=O)N(C)CC(=O)N1N=C(c2cccn2C)CC1c1ccc(Cl)cc1 (centres undefined)	.	65
CCN(CC)CCCNC(=O)c1cn(C2CCCC2)c(=O)c2c1c1ccccc1n2C	.	.
COc1ccc(N2CCN(CC(O)COC3CC(C)CCC3C(C)C)CC2)cc1 (centres undefined)	.	61.7
SMILES	Pf apPOL inh	mHTT CaM bind
CC1CCN(C(=O)C2CCN(c3nc4ccccc4o3)CC2)CC1	.	.
CCCc1ccc(OCC(O)CN2CCCC2)cc1 (centres undefined)	.	.
N#Cc1cccc(-c2cn3c(n2)N(C(=O)c2ccccc2)CCC3)c1	.	.
CC1=NN(c2nc(-c3ccccc3O)cs2)C(=O)C1	.	97.5
O=c1cc(-c2ccccc2)c2ccc(O)c(CN3CCOCC3)c2o1	.	.
Cc1cccc(NC(=O)CC23CC4CC(CC(Br)(C4)C2)C3)c1C	.	.
CCCCN(CCCC)S(=O)(=O)c1ccc(C(=O)Nc2nc(-c3ccccn3)cs2)cc1	.	.
O=c1[nH]nc(SCc2cccc(Oc3ccccc3)c2)c(=O)[nH]1	72	.
COc1ccc(CCNC(=O)c2cnn3c(C)c(Cc4cc(C)ccc4C)c(C)nc23)cc1OC	.	53
COc1ccc(C2/C=C\CN[C@@H](Cc3ccccc3)C(=O)N2Cc2ccc(F)cc2)cc1 (some centres undefined)	.	64
CN(C)c1ccc(N2CCC(C(=O)NCCc3c[nH]c4ccccc34)CC2)nn1	.	96.4
O=C(c1noc2c1CCCCC2)N1CCN(c2ccccc2F)CC1	.	.
COc1ccc(OC)c(NC(=O)N2CC3CCCN3c3ccccc32)c1 (centres undefined)	.	82.6
Cc1ccc(/C=c2\sc3n(c2=O)C(N)=C(C#N)C(c2ccc(C)o2)C=3C#N)o1 (centres undefined)	.	59
COc1cc(/C=C/c2nc3ccccc3c(=O)n2-c2ccccc2[N+](=O)[O-])ccc1O	.	50
CSc1ccc(N2CC(c3nnc(NC(=O)c4cccc(C)c4)o3)CC2=O)cc1 (centres undefined)	.	.
CCCN1C/C(=C\c2cccc(OC)c2OC)C(=O)/C(=C/c2cccc(OC)c2OC)C1	.	50.0
CC(=O)Nc1ccc(O)c(C(=O)O)c1	.	/
COc1nccnc1NC1CCN(S(=O)(=O)C(C)C)CC1	.	.
O=C(NCCCN1CCN(Cc2ccccc2)CC1)c1csc2c1CCCC2	.	.
COC(=O)c1ccc(-c2csc(NC(=O)C3CCCC3)n2)cc1	.	.
